# Experimental data: PubChem BioAssay (NCI)
# Where “and” joins values, the source holds several entries; their conditions need not be identical. Equal entries are not always repeated. The panel holds about 79,000 compounds, 15% with a hit somewhere; the sample as a whole holds those more often. A number with no mark means an inactive call. Rule as the data show it: active = growth inhibition above about 70%; inactive = the rest.
# Assay: NCI Yeast Anticancer Drug Screen. Data for the bub3 strain (AID 167)
# Conditions: S. cerevisiae bub3 mutant strain, hits give high values; at 50.0 µM unless noted
# Experimental: Growth inhibition of yeast strains with defined genetic alterations is measured as a screen for potential anti-cancer activity. Selected strains with alterations in DNA damage repair or cell cycle control were exposed to compounds and growth inhibition was measured relative to vehicle treated controls. The strain used in this assay is bub3
row,SMILES,growth inhibition
1,CCC1CC2CC(c3cc4c(cc3OC)N(C)C3C(O)(C(=O)OC)C(OC(C)=O)C5(CC)C=CCN6CCC43C65)c3[nH]c4ccccc4c3CCN(C1)C2 (stereo not given),8.65%
2,O=C(NCCCl)c1ccc(Cl)c(Cl)c1,12.8%
3,O=[N+]([O-])c1ccc(/C=C(/c2ccc([N+](=O)[O-])o2)S(=O)(=O)c2ccccc2)cc1,-1.25%
4,O=S(=O)(CCCl)c1ccc(Br)cc1,39.4%
5,O=P1(O)c2ccccc2Nc2cc(C(F)(F)F)ccc21,-9.85%
6,CCn1nc(C)c2c1C(=O)NC(C)C(=O)N2 (stereo not given),-22.9%
7,C1=CC(=CN2CCc3ccccc3C2)C=C1,-9.2%
8,COc1ccc2c(c1)OC[C@@H]1c3cc(NS(=O)(=O)c4ccccc4)cc(OCc4ccccc4)c3O[C@H]21,1.4%
9,ClCCOC1CCCCO1 (stereo not given),-5.4%
10,Cc1ccc(S(=O)(=O)c2ccccc2)cc1,-5.35% and 3.1%
11,CC(=O)CC(=O)Nc1nc2ccccc2s1,-7.5%
12,C#CCN(Cc1ccc2nc(-c3ccccc3)c(Cl)nc2c1)c1cc(OC)c(OC)c(OC)c1,-26.1%
13,Nc1nc(Cl)cc(NCCO)n1,-21.1% and 4.8%
14,Cc1c2noc1CCCCCCCCCCC2,-13.7%
15,NC(=O)C1(N2CCCC2)CCN(Cc2ccccc2)CC1,-10.6%
16,CCOC(=O)C(NC(C)=O)(Nc1ccc(S(N)(=O)=O)cc1)C(F)(F)F (stereo not given),7.7%
17,O=C(O)/C=C/c1cc(Br)sc1Br,-0.95%
18,O=C(O)C1Oc2cc3ccccc3cc2O1,23.1%
19,O=C(O)c1cccc(C(=O)O)c1-c1c(C(=O)O)cccc1C(=O)O,7.45%
20,CCc1nc(Cl)nc(Cl)c1Cl,-8.5%

row,SMILES,growth inhibition
1,COC(=O)c1cccc(C(=O)OC)c1,-1.9% and 19.4%
2,Cc1cc2c(cc1Cl)SC(NNC1=NCCN1)=NS2(=O)=O,-17.9%
3,CC1SCc2nc3ccccc3n21 (stereo not given),5.7%
4,COC(=O)C(Cc1ccccc1)C(=O)C(CC(=O)OC(C)(C)C)NC(=O)OC(C)(C)C (stereo not given),22.1%
5,O=C1CSC(c2ccc(O)cc2)N1c1nncs1 (stereo not given),5.6%
6,CC1C(c2ccccc2)OCCN1CN1C(=O)c2ccccc2C1=O (stereo not given),17.1%
7,S=c1sc2c(s1)SCCCCSCCCCSc1sc(=S)sc1SCCCCSCCCCS2,6.75%
8,O=C(N/N=C(\c1nc2ccc(Cl)cc2[nH]c1=O)C(O)c1ccccc1Cl)c1ccncc1 (stereo not given),30.9%
9,C/C=C/C#C/C=C1/C=CC(=O)O1,34.2%
10,Cc1ccc(S(=O)(=O)NNC(=O)CCn2[nH]c(=O)c(Cl)c(Cl)c2=O)cc1,-0.3%
11,O=C(O)C1(C(=O)O)CCCCC1.[NH2-].[NH2-].[Pt+2],7.6%
12,N#CCCC(C#N)(CCC#N)C(N)=O,5.2%
13,O=C(Nc1ccccc1)C12CCC(CC1Br)C2 (stereo not given),1.75%
14,CC(C)(C)C1C=C(Sc2ccccc2)C(=O)O1 (stereo not given),61.2%
15,O=C(O)C(c1ccccc1)N1C(=O)C(Cl)=C(Cl)C1=O (stereo not given),1.15%
16,COc1cc(OC)c(/C=N/N=C(\N)NO)c(OC)c1,-1.15%
17,Cc1ncc(CN=Cc2ccc(Cl)cc2)c(N)n1,8.9%
18,O=c1c2cc(Cl)ccc2c2ccc(Cl)cc2c(=O)n1-c1ccc2c(c1)Cc1ccccc1-2,8.8%
19,O=C(CNc1nncs1)NO,-1.35%
20,CC(=O)OCC1COC(c2ccc(C)cc2)O1 (stereo not given),-4.45%
